Measurements reported in ChEMBL document CHEMBL3988442, “University of Dundee, Small-Polar-MMV Screening Library” (2021).
For some of these results: Results with a measured potency or affinity are listed apart.

What was measured:
Design in all cases: scale not given: direction of the effect not stated beside the values
[1] = biological target: Protein translocase subunit SecA (Escherichia coli (strain K12)) (UniProt P10408); test: Assay to Identify E. coli SecA ATPase Inhibitors; format: functional; conditions: 30 µM
[2] = biological target: T1, Ubiquitin-activating enzyme e1, putative (Leishmania donovani (strain BPK282A1)) (UniProt E9BSI1); test: Leishmania donovani Ubiquitin Activating Enzyme (LdE1); format: functional; conditions: 30 µM
T1 sequence (whole entry): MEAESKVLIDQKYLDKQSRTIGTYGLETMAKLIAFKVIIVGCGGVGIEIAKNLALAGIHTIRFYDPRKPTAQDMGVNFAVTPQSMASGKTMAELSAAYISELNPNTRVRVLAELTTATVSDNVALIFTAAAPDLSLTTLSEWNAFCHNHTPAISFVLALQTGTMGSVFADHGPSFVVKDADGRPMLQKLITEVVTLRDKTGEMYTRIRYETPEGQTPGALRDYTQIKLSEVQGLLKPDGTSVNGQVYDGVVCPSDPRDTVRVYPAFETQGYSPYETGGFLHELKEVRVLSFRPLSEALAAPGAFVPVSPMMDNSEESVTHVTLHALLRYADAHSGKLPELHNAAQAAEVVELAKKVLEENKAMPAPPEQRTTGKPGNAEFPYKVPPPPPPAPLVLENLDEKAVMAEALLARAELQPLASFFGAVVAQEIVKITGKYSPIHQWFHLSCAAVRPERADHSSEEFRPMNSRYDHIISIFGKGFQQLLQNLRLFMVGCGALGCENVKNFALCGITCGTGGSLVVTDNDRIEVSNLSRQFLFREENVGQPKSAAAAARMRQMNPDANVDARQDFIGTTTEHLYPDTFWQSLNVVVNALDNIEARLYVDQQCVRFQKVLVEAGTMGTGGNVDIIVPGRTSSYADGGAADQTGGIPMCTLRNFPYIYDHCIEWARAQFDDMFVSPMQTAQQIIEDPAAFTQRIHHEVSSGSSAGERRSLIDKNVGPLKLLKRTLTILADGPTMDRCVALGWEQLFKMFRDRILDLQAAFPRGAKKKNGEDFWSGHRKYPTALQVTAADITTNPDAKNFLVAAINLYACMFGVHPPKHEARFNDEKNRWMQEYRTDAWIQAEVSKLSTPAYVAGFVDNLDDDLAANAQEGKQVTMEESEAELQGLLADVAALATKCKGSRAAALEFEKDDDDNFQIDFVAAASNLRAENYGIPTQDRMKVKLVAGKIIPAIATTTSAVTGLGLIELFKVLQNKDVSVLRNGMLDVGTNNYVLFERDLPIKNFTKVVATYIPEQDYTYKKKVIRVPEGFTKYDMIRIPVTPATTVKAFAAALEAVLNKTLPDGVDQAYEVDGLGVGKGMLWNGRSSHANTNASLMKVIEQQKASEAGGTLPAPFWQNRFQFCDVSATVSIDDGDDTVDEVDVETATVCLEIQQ

[3] = biological target: AMP-activated protein kinase, AMPK (Homo sapiens) (UniProt P54646+O43741+P54619+Q9UGJ0+Q9Y478+Q13131+Q9UGI9); test: AMP-dependent Kinase enzyme assay. An in vitro enzyme assay that detects ADP turnover that is directly proportional to AMPK activity. This uses naive AMPK that is activated during the assay with MK-8722; format: functional; conditions: 30 µM
[4] = biological target: Sialic acid-binding Ig-like lectin 9 (Homo sapiens) (UniProt Q9Y336); test: Hs-Siglec9 ALPHAscreen SOP 20170721; conditions: 10 µM
[5] = test system: Trypanosoma cruzi; test: Trypanosoma cruzi phosphomannomutase and mannose-1-phosphate guanylyltransferase assay; format: functional; conditions: 10 µM
[6] = biological target: T2, Arginase-2, mitochondrial (Homo sapiens) (UniProt P78540); test: in vitro enzyme assay to detect the production of urea directly proportional to the activity of Arginase II; format: functional; conditions: 33.3 µM; note: in the data most compounds retested in dose-response had high values
T2 sequence (whole entry): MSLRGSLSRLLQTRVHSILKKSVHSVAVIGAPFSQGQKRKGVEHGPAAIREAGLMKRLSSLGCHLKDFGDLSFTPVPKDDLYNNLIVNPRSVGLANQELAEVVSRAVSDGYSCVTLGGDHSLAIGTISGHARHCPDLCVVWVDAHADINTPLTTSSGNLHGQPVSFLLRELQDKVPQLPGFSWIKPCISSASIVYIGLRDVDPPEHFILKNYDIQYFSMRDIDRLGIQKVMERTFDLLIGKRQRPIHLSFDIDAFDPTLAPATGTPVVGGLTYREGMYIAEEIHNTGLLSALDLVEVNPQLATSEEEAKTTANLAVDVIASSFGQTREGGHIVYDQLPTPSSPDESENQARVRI

[7] = biological target: T3, Proteasome subunit beta (Trypanosoma cruzi) (UniProt O96673); test: Trypanosoma cruzi proteasome chymotrypsin-like activity (TcProtChymo) assay.; note: in the data most compounds retested in dose-response had high values; format: functional; conditions: 9.37 µM
T3 sequence (whole entry): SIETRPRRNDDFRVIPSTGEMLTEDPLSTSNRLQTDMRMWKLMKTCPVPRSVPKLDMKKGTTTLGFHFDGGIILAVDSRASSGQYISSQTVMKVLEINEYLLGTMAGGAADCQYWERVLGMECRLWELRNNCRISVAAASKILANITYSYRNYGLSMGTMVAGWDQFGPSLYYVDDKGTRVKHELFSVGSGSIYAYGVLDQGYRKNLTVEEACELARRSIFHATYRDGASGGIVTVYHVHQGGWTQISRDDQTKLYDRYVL

[8] = species on record: Homo sapiens; test: To identify inhibition of the IFN signalling (Jak-Stat) pathway via expression of an eGFP reporter gene under the control of an IFN-stimulated response element (ISRE) containing MxA promoter.; format: functional; conditions: 30 µM
[9] = biological target: T4, Tyrosyl-tRNA synthetase, putative (Trypanosoma cruzi (strain CL Brener)) (UniProt Q4DSP6); test: Trypanosoma cruzi tyrosyl tRNA synthetase (TcYRS) _High Tyrosine SOP; format: functional; conditions: 30 µM; note: in the data most compounds retested in dose-response had high values
T4 sequence (whole entry): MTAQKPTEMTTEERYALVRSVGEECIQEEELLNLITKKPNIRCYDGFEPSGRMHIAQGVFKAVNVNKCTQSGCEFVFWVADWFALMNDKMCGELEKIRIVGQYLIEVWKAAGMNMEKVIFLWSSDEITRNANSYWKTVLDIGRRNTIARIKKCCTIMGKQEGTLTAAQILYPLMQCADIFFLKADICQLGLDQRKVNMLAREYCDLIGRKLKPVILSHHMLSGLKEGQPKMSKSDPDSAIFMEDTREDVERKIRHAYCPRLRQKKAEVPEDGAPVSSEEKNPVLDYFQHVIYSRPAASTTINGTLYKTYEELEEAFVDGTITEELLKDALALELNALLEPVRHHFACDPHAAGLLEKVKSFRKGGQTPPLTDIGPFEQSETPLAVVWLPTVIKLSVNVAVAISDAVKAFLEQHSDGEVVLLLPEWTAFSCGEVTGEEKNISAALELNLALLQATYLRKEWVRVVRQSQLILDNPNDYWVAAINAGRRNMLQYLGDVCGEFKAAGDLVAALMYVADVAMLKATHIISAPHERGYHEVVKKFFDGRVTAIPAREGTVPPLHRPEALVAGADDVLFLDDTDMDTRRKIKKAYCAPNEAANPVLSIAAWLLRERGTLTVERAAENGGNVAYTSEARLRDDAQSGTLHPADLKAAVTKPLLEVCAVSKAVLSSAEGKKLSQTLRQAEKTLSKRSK

[10] = biological target: T4, Tyrosyl-tRNA synthetase, putative (Trypanosoma cruzi (strain CL Brener)); test: Trypanosoma cruzi tyrosyl tRNA synthetase (TcYRS) SOP; format: functional; conditions: 30 µM
[11] = biological target: Chromo domain-containing protein 1 (Saccharomyces cerevisiae (strain ATCC 204508 / S288c) (Baker's yeast)) (UniProt P32657); test: ScCHD-1 Enzyme Inhibition Assay; format: functional; conditions: 30 µM; note: in the data most compounds retested in dose-response had high values
Chain of Chromo domain-containing protein 1 (Saccharomyces cerevisiae (strain ATCC 204508 / S288c) (Baker's yeast)) (P32657 whole entry, the tested form may be a part): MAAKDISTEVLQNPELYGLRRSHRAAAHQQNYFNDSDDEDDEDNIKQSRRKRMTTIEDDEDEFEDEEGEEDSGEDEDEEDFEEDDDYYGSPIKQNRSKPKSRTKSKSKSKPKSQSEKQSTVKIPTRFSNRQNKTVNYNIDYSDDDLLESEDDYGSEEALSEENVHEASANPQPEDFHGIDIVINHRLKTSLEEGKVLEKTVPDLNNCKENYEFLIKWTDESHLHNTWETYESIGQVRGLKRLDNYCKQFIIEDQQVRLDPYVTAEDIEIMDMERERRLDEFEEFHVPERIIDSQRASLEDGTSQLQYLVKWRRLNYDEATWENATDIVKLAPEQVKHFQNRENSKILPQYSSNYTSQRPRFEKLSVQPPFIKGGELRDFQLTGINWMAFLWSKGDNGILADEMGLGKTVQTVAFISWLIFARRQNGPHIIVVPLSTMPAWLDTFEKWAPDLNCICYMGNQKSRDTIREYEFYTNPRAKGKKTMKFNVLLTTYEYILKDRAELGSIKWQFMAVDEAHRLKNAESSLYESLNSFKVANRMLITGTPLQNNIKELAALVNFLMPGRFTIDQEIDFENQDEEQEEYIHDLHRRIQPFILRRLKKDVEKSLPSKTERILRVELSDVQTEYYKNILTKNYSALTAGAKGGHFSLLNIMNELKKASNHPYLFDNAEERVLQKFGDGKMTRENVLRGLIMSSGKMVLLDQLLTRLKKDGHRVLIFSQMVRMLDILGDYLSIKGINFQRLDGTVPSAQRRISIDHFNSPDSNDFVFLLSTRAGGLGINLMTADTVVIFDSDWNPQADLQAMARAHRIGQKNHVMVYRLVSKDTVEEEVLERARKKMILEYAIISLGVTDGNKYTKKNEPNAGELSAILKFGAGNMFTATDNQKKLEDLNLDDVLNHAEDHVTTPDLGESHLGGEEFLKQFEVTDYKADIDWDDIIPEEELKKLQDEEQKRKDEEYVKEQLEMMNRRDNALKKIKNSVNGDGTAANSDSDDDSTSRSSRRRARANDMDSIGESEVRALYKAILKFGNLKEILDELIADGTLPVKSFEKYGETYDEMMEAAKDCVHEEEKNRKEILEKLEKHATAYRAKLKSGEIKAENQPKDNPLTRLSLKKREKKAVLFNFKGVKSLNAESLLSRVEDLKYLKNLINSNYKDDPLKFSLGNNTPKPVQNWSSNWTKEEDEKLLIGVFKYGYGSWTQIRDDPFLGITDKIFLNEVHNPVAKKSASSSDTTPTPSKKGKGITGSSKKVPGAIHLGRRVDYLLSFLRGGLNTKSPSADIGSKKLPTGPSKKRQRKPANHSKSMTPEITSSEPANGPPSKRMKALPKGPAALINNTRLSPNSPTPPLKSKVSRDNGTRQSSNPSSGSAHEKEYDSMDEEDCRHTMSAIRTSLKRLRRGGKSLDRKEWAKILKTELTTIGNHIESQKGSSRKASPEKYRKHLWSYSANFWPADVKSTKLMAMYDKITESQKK

Chain of Protein translocase subunit SecA (Escherichia coli (strain K12)) (P10408 whole entry): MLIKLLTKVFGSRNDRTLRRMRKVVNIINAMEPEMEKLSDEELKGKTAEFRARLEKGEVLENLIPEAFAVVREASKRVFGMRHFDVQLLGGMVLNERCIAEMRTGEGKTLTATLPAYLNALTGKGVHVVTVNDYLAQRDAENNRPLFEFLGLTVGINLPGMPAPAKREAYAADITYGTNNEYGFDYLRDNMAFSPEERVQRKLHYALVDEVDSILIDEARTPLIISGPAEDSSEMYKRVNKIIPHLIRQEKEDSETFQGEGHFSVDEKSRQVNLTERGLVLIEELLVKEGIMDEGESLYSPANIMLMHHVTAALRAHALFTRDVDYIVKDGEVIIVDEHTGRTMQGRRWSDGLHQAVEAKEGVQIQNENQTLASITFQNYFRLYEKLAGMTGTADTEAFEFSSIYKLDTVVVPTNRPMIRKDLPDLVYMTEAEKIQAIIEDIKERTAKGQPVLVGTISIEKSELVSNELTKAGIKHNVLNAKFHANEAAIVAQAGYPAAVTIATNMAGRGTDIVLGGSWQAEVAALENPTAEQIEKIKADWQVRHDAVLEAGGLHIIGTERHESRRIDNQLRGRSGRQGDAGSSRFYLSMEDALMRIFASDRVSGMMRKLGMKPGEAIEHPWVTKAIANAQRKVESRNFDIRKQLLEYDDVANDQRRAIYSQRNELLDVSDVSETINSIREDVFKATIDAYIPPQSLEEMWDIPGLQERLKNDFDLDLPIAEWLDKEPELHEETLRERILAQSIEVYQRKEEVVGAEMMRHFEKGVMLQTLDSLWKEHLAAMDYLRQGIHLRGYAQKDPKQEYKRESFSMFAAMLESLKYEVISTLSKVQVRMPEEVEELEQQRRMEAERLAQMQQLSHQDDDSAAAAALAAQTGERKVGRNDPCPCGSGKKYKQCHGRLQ
Chain of Sialic acid-binding Ig-like lectin 9 (Homo sapiens) (Q9Y336 whole entry): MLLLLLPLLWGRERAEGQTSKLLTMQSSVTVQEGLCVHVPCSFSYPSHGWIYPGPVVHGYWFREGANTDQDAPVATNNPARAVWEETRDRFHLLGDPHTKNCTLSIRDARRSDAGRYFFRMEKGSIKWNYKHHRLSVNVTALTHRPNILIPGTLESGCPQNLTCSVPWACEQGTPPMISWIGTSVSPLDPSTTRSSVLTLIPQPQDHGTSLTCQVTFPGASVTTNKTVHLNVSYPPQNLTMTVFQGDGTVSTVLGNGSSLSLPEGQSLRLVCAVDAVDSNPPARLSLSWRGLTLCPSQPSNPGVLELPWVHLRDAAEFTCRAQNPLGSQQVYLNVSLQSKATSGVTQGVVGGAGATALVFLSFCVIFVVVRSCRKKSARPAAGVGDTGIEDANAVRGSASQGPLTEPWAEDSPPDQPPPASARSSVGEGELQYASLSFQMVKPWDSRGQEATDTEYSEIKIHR

Row | SMILES | Percent Effect [1] [%] | Percent Effect [2] [%] | Percent Effect [3] [%] | Percent Effect [4] [%] | Percent Effect [5] [%] | Percent Effect [6] [%] | Percent Effect [7] [%] | Percent Effect [8] [%] | Percent Effect [9] [%] | Percent Effect [10] [%] | Percent Effect [11] [%]
1 | Cn1cc(CN2CCn3cc(CNC(=O)C4CCC4)nc3C2)cn1 | -3.67 | 5.33 | 4.55 | 2.73 | -0.386 | -31 | 7.69 | 0.15 | 7.29 | 12.5 | -8.18
2 | Cc1csc(N2CCN(C(=O)Cc3ccc(C)s3)CC2)n1 | -4.68 | 10.8 | -9.36 | 4.82 | -6.89 | -5.61 | 25.2 | 15.8 | 12.3 | 11.1 | 1.36
3 | Cc1cnn(CC2CCCCN2Cc2nc(N)c3ccccc3n2)c1 (stereo not given) | -5.11 | 10.1 | -4.6 | 5.93 | 8.78 | 0 | 12.2 | -0.892 | 14.3 | 21.5 | -8.03
4 | Cc1nn(C)c2c(=O)n(CC(=O)Nc3cc(Cl)cc(Cl)c3)nnc12 | 0.37 | 12 | 0.0353 | 1.72 | -6.29 | -1.58 | 19.6 | 12.4 | 2.12 | 10.3 | -8.24
5 | Cc1nc(C(=O)N2CCCC(c3cccc(-n4ccnc4)n3)C2)co1 (stereo not given) | -7.87 | 1.35 | 2.78 | 1.23 | -5.34 | -2.55 | 10.1 | 12.6 | 0 | 1.3 | -6.74
6 | CCN(CC)c1ccc(C(=O)NCc2cccnc2-n2cncn2)cn1 | -0.491 | 8.11 | -12.6 | 48.7 | 1.86 | 18.6 | 8.84 | 19.1 | 2.15 | 11.1 | -5.91
7 | O=C(NCCn1ccnc1)c1ccn(-c2cccc(F)c2)n1 | -6.24 | 15.8 | -0.288 | -5.43 | -11.1 | -0.719 | 2.28 | -0.954 | 0.493 | 3.7 | -2.98
8 | O=c1cc(CN2CCCC2)nc2n1CCCN(Cc1ccsc1)C2 | -0.492 | 17.3 | 3.4 | 2.2 | -1.57 | -9.68 | 14.4 | -8.49 | 4.23 | 7.69 | -10.8
9 | COc1ccc(CCC(=O)NC2CCC(O)CC2)cc1OC (stereo not given) | -5.53 | 13.2 | -3.83 | 13 | -0.654 | -3.24 | 2.12 | 7.63 | 2.46 | 6.17 | -1.04
10 | Cc1ccc2c(ccn2CC(=O)NC[C@@H]2CCCN3CCCC[C@H]23)c1 | -5.2 | 28 | -5.58 | 4.06 | 5.5 | -6.16 | 16.3 | -4.16 | 4.23 | 12.8 | -11.5
11 | O=C(c1ccncc1)N1CCC(O)(Cn2ccc3ccncc32)CC1 | -2.15 | 6.76 | 7.19 | -2.13 | -3.75 | 0.232 | 17.9 | -0.964 | 4.3 | 9.09 | -10.5
12 | COc1cc(N2C[C@@H]3COC[C@]3(COc3ccc(C#N)cn3)C2)ncn1 | -3.38 | 13.5 | 2.34 | 2.33 | 4.01 | 9.24 | 12.6 | 35.9 | 4.32 | 7.69 | 1.63
13 | O=C(NCc1cccc(F)c1)N1CCC2(CC(=O)N(c3ccsc3)C2)C1 (stereo not given) | -3.47 | 8.11 | -0.642 | -0.223 | 1.95 | 0.833 | 15.1 | -5.74 | 9.9 | 15.8 | -4.87
14 | O=C(c1ccccn1)N1C[C@@H]2CC[C@H](C1)N(C(=O)CCc1cccs1)C2 | -6.27 | 5.2 | 2.15 | 9.38 | 6.59 | -74.5 | 13.1 | -10.3 | 3.23 | 8.64 | 2.24
15 | COc1ccc(-c2noc(C(=O)NCCN3CCCCC3)n2)cc1OC | -7.28 | 14.7 | -14.8 | 5.74 | 8.25 | -18.8 | 1.85 | 6.7 | 3.17 | -5.13 | -13.9
16 | O=C(c1ccn(-c2ccccc2Cl)n1)N1CCSCC1 | -4.68 | 8.11 | 1.31 | 12.9 | -6.55 | 1.74 | 3.69 | 20.1 | 0 | 11.1 | -3.09
17 | COc1ccc(OCc2nc(C(=O)N3CC(O)C3)co2)cc1 | -5.91 | 5.41 | 4.37 | 4.07 | 1.74 | 1.43 | 3.28 | 2.54 | 4.76 | 2.44 | -0.668
18 | Cc1ncsc1C(=O)N(C)Cc1cccc(Cl)c1 | 0.989 | 18.4 | -2.9 | -2.59 | 2.44 | -2.3 | 20.6 | 7.48 | 5.39 | 19.5 | -10.9
19 | COc1c(CNC2CCOc3ccccc32)c(C(C)C)nn1C (stereo not given) | -0.153 | -48.6 | -2.39 | 7.95 | 1.58 | 0.924 | 3.95 | 0.812 | 7.92 | 18.3 | -6.55
20 | COCCNc1nc2c(c(NCc3ccncc3)n1)CCNCC2 | 1.06 | 0 | -4.61 | 0.0545 | 3.28 | -3.81 | 13.8 | 5.66 | 5.82 | 7.32 | -2.76
